# The list is not random: actives were taken first. Their share in the collection is about 4%.
# Peg3 promoter: Peg3 promoter-driven luciferase inhibitors, primary screen, cell-based, HeLa, luciferase luminescence | HeLa PEG-Prom luciferase reporter, overnight | inhibition, % at 20 µM | hit rate 1.7% among 360,000;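 active means inhibition of at least 50% at 20 µM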
# KKLEB cytotox: cytotoxicity in KKLEB CF airway cells, primary screen, cytotoxicity control for CF NF-kB inhibitor project, cell-based, uHTS, fluorescence assay plates; KKLEB CF airway cells viability, ATPlite luminescence, overnight; hits give low values; cells stimulated with P. aeruginosa culture filtrate; activity change (cytotoxicity), % at 5 µM; hit rate 0.36% among 360,000;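 active means corrected activity change at or below -50% at 5 µM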
# HIF-2a block: HIF-2a reporter inhibitors, primary screen, luminescence, 786-0 RCC cells. 786-0 RCC cells HIF-2a reporter, luciferase luminescence, overnight. inhibition, % at 18.8 µM. hit rate 0.72% among 360,000. AID 624352, 2012;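 active means inhibition of the luminescence signal of 40% or more relative to plate controls, in a single-dose primary screen at 18.75 µM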
# CF NFkB inh: inhibitors of PAF-induced NF-kB signaling, primary screen, cell-based, GFP fluorescence, uHTS. hit rate 0.86% among 360,000. KKLEB NF-kB-GFP reporter, GFP fluorescence overnight. AID 588850, 2011. inhibition, % at 5 µM;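 active means at least 50% inhibition at 5 µM, scaled per plate between neutral and stimulator controls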;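 further: PAF is a Pseudomonas aeruginosa culture filtrate used as stimulus; plate controls were PAF-stimulated DMSO wells for no effect and unstimulated DMSO wells for full effect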
# TROY NFkB inh: inhibitors of TROY-driven NF-kB signaling, primary screen, Q293 LMP1-TROYcd cells, NF-kB luciferase, uHTS; hit rate 0.98% among 360,000; AID 1347056, 2019; inhibition, % at 10 µM; Q293 LMP1-TROYcd NF-kB luciferase reporter, 4 h;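 active means compounds whose plate-normalised and pattern-corrected inhibition of the luciferase reporter signal at the single screening dose is 50% or more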
# TWEAK-Fn14 inh: inhibitors of TWEAK-Fn14 signaling, primary screen, luciferase reporter cells, uHTS; inhibition, % at 10 µM; hit rate 2% among 360,000; TWEAK-stimulated Fn14 reporter cells, luciferase luminescence, 8 h; AID 1159606, 2016; in the data active means inhibition above about 50%
# Starred values were filed as active, the others as inactive; · = not tested or not shown.
SMILES,Peg3 promoter,KKLEB cytotox,HIF-2a block,CF NFkB inh,TROY NFkB inh,TWEAK-Fn14 inh
COc1ccc(N2C(=O)CC(Sc3nc(C)cc(C)c3C#N)C2=O)cc1 (configuration not stated),-46,-24,-127,14,2,-9
CC(=O)c1ccc(OC2(C)CCN(Cc3ccc(OC(F)(F)F)cc3)C2)cc1 (configuration not stated),5,-9,-1,-20,19,-15
COc1ccc(CCNC(=O)c2cc3c(=O)n4ccccc4nc3n(Cc3ccco3)c2=N)cc1OC,73*,6,-41,-5,62*,96*
CN(C)CCCn1c(SCC(=O)N2c3ccccc3Sc3ccccc32)nc2ccccc2c1=O,107*,-31,7,41,-7,-15
CC(C)(C)c1cc(NC(=O)C2CCCO2)no1 (configuration not stated),-127,4,-186,6,61*,65*
Cn1cc(C(=O)c2ccc(Cl)cc2Cl)cc1C(=O)N/N=C(\N)COc1ccc(Cl)cc1Cl,45,0,17,-4,19,57*
Cc1cc([N+](=O)[O-])ccc1NC(=O)CSc1nnc(C)n1C,1,6,3,-8,-22,58*
O=C(CCCN1C(=O)/C(=C/c2cccs2)SC1=S)NNC(=O)c1ccc(F)cc1,22,11,46*,-4,22,28
CC(C)CCCC(C)NS(=O)(=O)Cc1ccccc1 (configuration not stated),13,-14,19,4,8,-3
O=C(Cc1csc(Nc2nc(=S)[nH]c3ccccc23)n1)NCCCN1CCN(c2ccccc2F)CC1,68*,-32,11,-56,25,5
Cc1cc(C(=O)CCl)c(C)n1-c1cccc([N+](=O)[O-])c1,105*,-19,7,31,6,2
CCc1nc(Nc2cc(OC)ccc2OC)c2oc3ccccc3c2n1,-13,-16,-3,13,-12,-5
Cc1ccc(NS(=O)(=O)c2ccc(Cl)c(C(=O)Nc3ccccc3-c3nc4ccccc4[nH]3)c2)cc1C,40,-26,-22,56*,39,91*
O=C(OC(C(=O)NCC1CCCO1)c1ccc(F)cc1)c1cccs1 (configuration not stated),-1,2,-1,-18,-13,14
Cc1cc(C)cc(N(CC(=O)NCc2ccco2)S(=O)(=O)c2c(C)noc2C)c1,2,3,14,-14,2,-9
CCN(CC)S(=O)(=O)c1ccc2c(c1)C(=NO)c1cc(S(=O)(=O)N(CC)CC)ccc1-2,51*,-44,38,43,50,30
O=c1cc(CN2CCCCCCC2)c2ccccc2o1,5,-33,-6,11,-7,-1
O=C(Nc1ccccc1)c1nnsc1S(=O)c1ccc(Cl)cc1 (configuration not stated),88*,-25,35,56*,-11,3
CCCCNC(=S)N1CCN(C)CC1,-1,6,3,11,-3,13
CC(CCc1ccccc1)NC(=O)CNC(=O)c1cccs1 (configuration not stated),-8,3,6,-16,5,61*
CC(=O)C1=C(c2ccc(Br)cc2)C(=O)c2ccccc2C1=O,96*,-12,30,81*,57*,103*
C=CCn1c(SC(F)F)nc2scc(-c3ccco3)c2c1=O,74*,4,-8,4,-7,26
O=S(=O)(Nc1ccc(O)c2ccccc12)c1ccc(F)cc1,-8,0,9,84*,31,28
COc1cc(NC(=O)c2ccccc2)c(OC)cc1NC(=O)CN1CCN(c2ccccn2)CC1,15,4,-15,5,1,9
CN(C(=O)CSc1nc2ccccc2n1C)C1CCS(=O)(=O)C1 (configuration not stated),68*,-11,-4,6,-5,-4
SMILES,Peg3 promoter,KKLEB cytotox,HIF-2a block,CF NFkB inh,TROY NFkB inh,TWEAK-Fn14 inh
O=C(/C=C/c1ccccc1Br)c1ccc2c(c1)OCO2,-106,-4,-231,-1,-4,27
Cc1onc(-c2ccccc2)c1C(=O)n1cc(Br)cn1,12,-4,8,8,-1,-6
Oc1ccccc1Nc1nc(NCC2CCCO2)c2ccccc2n1 (configuration not stated),3,0,-17,-6,18,39
COc1ccc(-n2c(Cc3cccn3C)nnc2SCC(=O)Nc2ccccc2OC)cc1,3,9,-4,-13,-1,16
CCCN1C(=O)/C(=C/c2ccc3c(c2)OCO3)NC1=S,-111,-1,-5,2,35,-1
COc1cc(/C=C/C(=O)O)ccc1OCc1cnc(Cl)s1,-6,4,11,-15,-11,-4
CCC(=O)NCCc1nc2cc(NC(=O)c3ccc(Cl)cc3)ccc2n1C,-272,8,-226,-4,-23,0
O=C(NCC(c1ccc(F)cc1)N1CCOCC1)c1cccnc1Sc1ccccc1Cl (configuration not stated),7,3,-1,-1,4,-5
Cc1cc2nc(-c3ccc(SCC(=O)Nc4ccc(S(=O)(=O)N5CCCC5)cc4)nc3)[nH]c2cc1C,-78,-54*,-194,23,-35,-29
O=C(CCCc1nc2ccccc2s1)Nc1nccs1,5,-12,-24,21,-28,1
CCCC(=O)Nc1nc2c(s1)COc1ccccc1-2,-47,1,-75,-28,-19,-4
Cc1ccc(C(=O)Nc2ccc(NC(=O)c3ccccc3Cl)c(C)c2)cc1,-150,4,-137,-24,-36,-26
COc1ccccc1/C=C1/C(=O)N(c2ccccc2)N=C1C,6,-12,45*,4,-10,2
COc1cc(NC(=O)CSc2nnc(-c3cc(C)on3)o2)cc(OC)c1,12,8,11,8,7,2
c1ccc2cc(CCO[C@H]3CCCCO3)ncc2c1,-96,-1,-62,8,10,66*
COCCSc1nnc(NS(=O)(=O)c2ccc(C)cc2)s1,5,5,4,-2,54*,-2
O=c1cnnc(Nc2ccc(F)cc2)[nH]1,-4,-7,8,-13,1,10
Cc1ccc(OC(=O)c2oc3ccc(F)cc3c2C)c(C)c1,-53,-69*,-114,53*,-20,-13

# Screening results from PubChem.
